# Reference: publication PMC5540273 (PLoS ONE, 2017)
# Several values for one entry are separate records, joined by “and”; a condition that tells them apart may be missing. Identical values can stand only once. Like-named read-outs stand apart in the source and are kept apart here.
# Tests used:
# MYO3B = conditions: concentration: 1 μM, replicates: in singlicate; n = 1
# NDR1 = tested on: T1, NDR1; conditions: concentration: 1 μM, replicates: in singlicate, n = 1
# T1 construct: gene STK38
# NDR2 = conditions: concentration: 1 μM, replicates: in singlicate, n = 1
# NEK10 = conditions: concentration: 1 μM, replicates: in singlicate, n = 1
# NEK11 = conditions: concentration: 1 μM, replicates: in singlicate, n = 1
# NEK1 = conditions: concentration: 1 μM, replicates: in singlicate, n = 1
# NEK2 = conditions: concentration: 1 μM, replicates: in singlicate; n = 1
# NEK3 = conditions: concentration: 1 μM, replicates: in singlicate, n = 1
# NEK4 = conditions: concentration: 1 μM, replicates: in singlicate; n = 1
# NEK5 = conditions: concentration: 1 μM, replicates: in singlicate, n = 1
# NEK6 = conditions: concentration: 1 μM, replicates: in singlicate, n = 1
# NEK7 = conditions: concentration: 1 μM, replicates: in singlicate; n = 1
# NEK9 = conditions: concentration: 1 μM, replicates: in singlicate, n = 1
# NIK = tested on: T2, NIK; conditions: concentration: 1 μM, replicates: in singlicate, n = 1
# T2 construct: gene MAP3K14
# NIM1 = tested on: T3, NIM1; conditions: concentration: 1 μM, replicates: in singlicate, n = 1
# T3 construct: gene MGC42105
# NLK = conditions: concentration: 1 μM, replicates: in singlicate; n = 1
# OSR1 = tested on: T4, OSR1; conditions: concentration: 1 μM, replicates: in singlicate, n = 1
# T4 construct: gene OXSR1
# PAK1 = conditions: concentration: 1 μM, replicates: in singlicate, n = 1
# PAK2 = conditions: concentration: 1 μM, replicates: in singlicate, n = 1
# PAK3 = conditions: concentration: 1 μM, replicates: in singlicate, n = 1
# 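Further: KINOMEscan kinase panel screen.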
smiles,measurement,setting,value
NCCNS(=O)(=O)c1ccc(-c2ccnc3[nH]ccc23)cc1 [GSK977617],%Inh,MYO3B,0%
same,%Inh,NDR1; 1 µM,70% and 58%
same,%Inh,NDR2; 1 µM,77% and 60%
same,%Inh,NEK10; 1 µM,69% and 53%
same,%Inh,NEK11; 1 µM,24% and 0%
same,%Inh,NEK1; 1 µM,62% and 44%
same,%Inh,NEK2,0%
same,%Inh,NEK3; 1 µM,14% and 0%
same,%Inh,NEK4,0%
same,%Inh,NEK5; 1 µM,44% and 25%
same,%Inh,NEK6; 1 µM,4% and 0%
same,%Inh,NEK7,0%
same,%Inh,NEK9; 1 µM,22% and 16%
same,%Inh,NIK; 1 µM,19% and 7%
same,%Inh,NIM1; 1 µM,0% and 26%
same,%Inh,NLK,0%
same,%Inh,OSR1; 1 µM,63% and 52%
same,%Inh,PAK1; 1 µM,66% and 43%
same,%Inh,PAK2; 1 µM,65% and 41%
same,%Inh,PAK3; 1 µM,90.6% and 78%
CCc1nc(-c2cccc(C)c2)c(-c2ccnc(NCc3ccccc3)c2)s1,%Inh,MYO3B,0%
same,%Inh,NDR1,0%
same,%Inh,NDR2,0%
same,%Inh,NEK10,0%
same,%Inh,NEK11,0%
same,%Inh,NEK1,7%
same,%Inh,NEK2,0%
same,%Inh,NEK3,24%
same,%Inh,NEK4,0%
same,%Inh,NEK5,0%
same,%Inh,NEK6,0%
same,%Inh,NEK7,0%
same,%Inh,NEK9,0%
same,%Inh,NIK,0%
same,%Inh,NIM1,0%
same,%Inh,NLK,21%
same,%Inh,OSR1,0%
same,%Inh,PAK1,30%
same,%Inh,PAK2,27%
same,%Inh,PAK3,22%
Fc1ccc(-c2nn3c(OCC(F)(F)F)cccc3c2-c2ccncc2)cc1 [GW514784],%Inh,MYO3B,0%
same,%Inh,NDR1,11%
same,%Inh,NDR2,44%
same,%Inh,NEK10,11%
same,%Inh,NEK11,44%
same,%Inh,NEK1,2%
same,%Inh,NEK2,8%
same,%Inh,NEK3,0%
same,%Inh,NEK4,0%
same,%Inh,NEK5,2%
same,%Inh,NEK6,0%
same,%Inh,NEK7,0%
same,%Inh,NEK9,4%
same,%Inh,NIK,56%
same,%Inh,NIM1,0%
same,%Inh,NLK,65%
same,%Inh,OSR1,20%
same,%Inh,PAK1,0%
same,%Inh,PAK2,0%
same,%Inh,PAK3,0%
Nc1nccc(-c2c(-c3ccc(F)cc3)ncn2C2CCN(CC(F)(F)F)CC2)n1 [SB-236560],%Inh,MYO3B,0%
same,%Inh,NDR1,38%
same,%Inh,NDR2,0%
same,%Inh,NEK10,42%
same,%Inh,NEK11,0%
same,%Inh,NEK1,0%
same,%Inh,NEK2,0%
same,%Inh,NEK3,24%
same,%Inh,NEK4,0%
same,%Inh,NEK5,16%
same,%Inh,NEK6,0%
same,%Inh,NEK7,0%
same,%Inh,NEK9,20%
same,%Inh,NIK,13%
same,%Inh,NIM1,50%
same,%Inh,NLK,60%
same,%Inh,OSR1,0%
same,%Inh,PAK1,0%
same,%Inh,PAK2,0%
same,%Inh,PAK3,100%
Fc1ccc(-c2ncn(CCCN3CCOCC3)c2-c2ccccn2)cc1 [SB-211742],%Inh,MYO3B,10%
same,%Inh,NDR1,13%
same,%Inh,NDR2,0%
same,%Inh,NEK10,0%
same,%Inh,NEK11,0%
same,%Inh,NEK1,0%
same,%Inh,NEK2,7%
same,%Inh,NEK3,28%
same,%Inh,NEK4,0%
same,%Inh,NEK5,16%
same,%Inh,NEK6,15%
same,%Inh,NEK7,0%
same,%Inh,NEK9,0%
same,%Inh,NIK,0%
same,%Inh,NIM1,0%
same,%Inh,NLK,0%
same,%Inh,OSR1,0%
same,%Inh,PAK1,0%
same,%Inh,PAK2,0%
same,%Inh,PAK3,0%
O=c1cc(N2CCOCC2)nc2n(Cc3cccc4ccccc34)ccn12 [GSK2333389],%Inh,MYO3B,0%
same,%Inh,NDR1,0%
same,%Inh,NDR2,0%
same,%Inh,NEK10,0%
same,%Inh,NEK11,0%
same,%Inh,NEK1,0%
same,%Inh,NEK2,6%
same,%Inh,NEK3,0%
same,%Inh,NEK4,6%
same,%Inh,NEK5,0%
same,%Inh,NEK6,0%
same,%Inh,NEK7,13%
same,%Inh,NEK9,14%
same,%Inh,NIK,0%
same,%Inh,NIM1,8%
same,%Inh,NLK,0%
same,%Inh,OSR1,5%
same,%Inh,PAK1,13%
same,%Inh,PAK2,3%
same,%Inh,PAK3,10%
Fc1ccc(-c2ncn(CCCN3CCOCC3)c2-c2cccnc2)cc1 [SB-211743],%Inh,MYO3B,17%
same,%Inh,NDR1,33%
same,%Inh,NDR2,10%
same,%Inh,NEK10,14%
same,%Inh,NEK11,0%
same,%Inh,NEK1,0%
same,%Inh,NEK2,0%
same,%Inh,NEK3,15%
same,%Inh,NEK4,0%
same,%Inh,NEK5,0%
same,%Inh,NEK6,0%
same,%Inh,NEK7,0%
same,%Inh,NEK9,0%
same,%Inh,NIK,41%
same,%Inh,NIM1,0%
same,%Inh,NLK,3%
same,%Inh,OSR1,0%
same,%Inh,PAK1,15%
same,%Inh,PAK2,23%
same,%Inh,PAK3,0%
Cc1c(Cn2c(C)nn3c(=O)cc(N4CCOC(C)C4)nc23)cccc1C(F)(F)F (stereo not shown) [GSK2344444],%Inh,MYO3B,0%
same,%Inh,NDR1,0%
same,%Inh,NDR2,0%
same,%Inh,NEK10,2%
same,%Inh,NEK11,0%
same,%Inh,NEK1,0%
same,%Inh,NEK2,3%
same,%Inh,NEK3,0%
same,%Inh,NEK4,22%
same,%Inh,NEK5,0%
same,%Inh,NEK6,0%
same,%Inh,NEK7,1%
same,%Inh,NEK9,14%
same,%Inh,NIK,12%
same,%Inh,NIM1,3%
same,%Inh,NLK,0%
same,%Inh,OSR1,23%
same,%Inh,PAK1,0%
same,%Inh,PAK2,0%
same,%Inh,PAK3,20%
